High-throughput results as filed in PubChem.
In the library only some 1.6% were active in any assay of this set; here they are far more common.
KCNQ2 inh = inhibitors of rat KCNQ2 potassium channel | O88943 | B-score at 10 µM | 310,000 compounds, 1.1% hits | CHO-K1 KCNQ2, FluxOR thallium flux, 20 min; active compounds read low;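 active = fluorescence ratio B-score at most minus 3 library SDs, with starting brightness B-score within 2 library SDs, cut at about -5.5 in these data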
KCNQ2 pot = potentiators of rat KCNQ2 potassium channel | O88943 | CHO-K1 KCNQ2, FluxOR thallium flux fluorescence; active compounds read high | B-score at 10 µM | 310,000 compounds, 0.54% hits | AID 2239;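 active = fluorescence ratio B-score at least 3 SD of library B-scores, with initial fluorescence B-score within 3 of them, cut at about 5.3 in these data; same plate scores as AID 2156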;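 note: B-score of peak minus minimum over baseline fluorescence ratio after K+ and Tl+ stimulus; positive B-score means potentiation of KCNQ2 with more thallium influx and brighter signal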
* hit, by the source's call; i = inactive; / = no result given.

SMILES	KCNQ2 inh	KCNQ2 pot
Cc1ccc(N2CC(C(=O)N3CCN(Cc4ccc5c(c4)OCO5)CC3)CC2=O)cc1 (centres undefined)	i	0.38
CCN=C(NCC)SC1CC(=O)N(c2ccc(OC)cc2)C1=O (centres undefined)	i	/
CN1CCN(NC(=O)c2cn(-c3ccccc3)nc2-c2ccc(OC(F)F)cc2)CC1	i	/
CCC(NC(=O)N(Cc1ccccc1)Cc1ccc2c(c1)OCO2)(C(F)(F)F)C(F)(F)F	-8.1*	-8.1
COc1ccc(-n2cc(CNCCc3cscn3)c(-c3ccccc3Cl)n2)cc1	i	/
COc1ccc(CCN2C(=O)N[C@@H](C(C)C)C2=O)cc1	i	0.02
O=C(CCCOc1ccccc1)NN1C(=O)NC2(CCCCC2)C1=O	i	/
COc1ccccc1NC(=O)COc1ccccc1C(=O)c1cnn(-c2ccccc2)c1	-6*	-6
COC(=O)C(CC(=O)c1ccc(Cl)cc1)c1ccc(C)cc1 (centres undefined)	-6.5*	-6.5
CCN(C(=S)NC(=O)c1ccccc1Br)C1CCCCC1	i	12*
CCCCCCC(=O)N/N=C/c1ccco1	i	10*
COc1cc(C=O)ccc1OCC(=O)Nc1cccc(S(=O)(=O)N(C)c2ccccc2)c1	-8.3*	-8.3
CCOC(=O)CN1C(=O)N[C@@H](c2cccc(F)c2)C(C(C)=O)=C1C	i	/
CC(C)Oc1cccc(-c2cc(C(=O)N3CCN(c4ncccn4)CC3)c3ccccc3n2)c1	-7.2*	-7.2
O=C(O)CCC(=O)NNc1nc(-c2ccccc2)c2cc(Cl)ccc2n1	i	/
NC(=O)Cn1cc(/C=N/NC(=O)c2ccc(Cn3cc(Cl)cn3)o2)c(-c2ccccc2)n1	i	0.2
CSc1ccc(OC2CCN(Cc3ccccc3)CC2)cc1	i	/
C/C(=N\Nc1ccc(C(=O)O)cc1)c1ccc2c(c1)Nc1ccccc1S2	i	5.3*
CCC1Sc2ccc(S(=O)(=O)CCC(=O)Nc3c(Cl)cc(OC)cc3OC)cc2NC1=O (centres undefined)	i	0.12
C/C(=N\NC(=O)c1ccc(Cl)c(Cl)c1)c1ccccn1	i	/
CCOC(=O)CN(C(=O)CSc1nnc(-c2ccc(OC)c(OC)c2)o1)c1ccc(F)cc1	-6.6*	-6.6
COc1ccc(CC(=O)N(CCC2=CCCCC2)c2c(N)n(Cc3ccccc3)c(=O)[nH]c2=O)cc1OC	i	0.79
O=C(COc1ccccc1)OC(C(=O)c1ccccc1)c1ccccc1 (centres undefined)	i	1.7
CN(CC1COc2ccccc2O1)C(=S)Nc1ccccc1 (centres undefined)	i	/
CCOc1c(C)cnc2c1c(=O)n(Cc1ccc(Cl)cc1)c(=O)n2C	-5.9*	-5.9
SMILES	KCNQ2 inh	KCNQ2 pot
OC(CNCC1CCCO1)COc1ccc(OCC(O)CNCC2CCCO2)cc1 (centres undefined)	i	0.91
CCCCn1c(N)c(N(CCOC)C(=O)COc2ccc(Cl)cc2)c(=O)[nH]c1=O	i	/
COc1ccc(C(=O)CC(c2ccccc2)C2C(=O)CCCC2=O)cc1 (centres undefined)	i	0.02
COc1cccc(NC(=O)C2CCCCC2)c1	i	4.5
Clc1cccc(C2CCN(Cc3nc(CC4CC4)no3)C2)c1 (centres undefined)	i	/
OC(CNCc1ccco1)COc1ccccc1 (centres undefined)	i	/
CN1CCN(Cc2c(O)ccc3occ(C(=O)c4ccccc4)c23)CC1	i	1.6
CC(C)(CC(=O)O)CC(=O)Nc1ccc(Cl)c(Cl)c1	i	/
Cc1cc(C)n(-c2nc(SCC(=O)O)c3c4c(sc3n2)COC(C)(C)C4)n1	i	/
Cc1cccc(NC(=O)c2cc(-c3ccc(C)s3)nc3ccccc23)n1	-7.5*	-7.5
COc1ccccc1NC(=O)C(C)OC(=O)Cc1n[nH]c(=O)c2ccccc12 (centres undefined)	i	0.51
Cc1cccc(-n2ncc3c2CCCC3NC(=O)CCN2CCCO2)c1C (centres undefined)	i	/
CCOC(=O)C1C(=O)C=C(c2cccs2)CC1c1ccccc1 (centres undefined)	i	/
CCc1ccccc1N1CCN(S(=O)(=O)c2cc(OC)ccc2OC)CC1	-7.1*	-7.1
O=C(NC(=S)NCCc1ccc(Cl)cc1)c1ccco1	i	1.9
Cc1ccc(C(C[N+](=O)[O-])c2c(N)n(C)c(=O)n(C)c2=O)cc1 (centres undefined)	-8*	-8
O=C(Nc1ccc2c(c1)OCCO2)c1cc2sccc2n1Cc1ccccc1	i	/
Cc1cc(C(=O)c2ccccc2)c(NC(=O)CCl)s1	i	/
C=CCn1c(C)nc2c(cnn2-c2ccccc2)c1=O	i	/
Cc1ccccc1S(=O)Cc1ccc(C(=O)N2CCN(C(=O)c3ccco3)CC2)o1 (centres undefined)	i	1.1
O=C(c1cccs1)c1no[n+]([O-])c1C(=O)c1cccs1	-14*	-14
